In the supplement of paper PMC12645437, “Orthogonal IMiD-Degron Pairs Induce Selective Protein Degradation in Cells” (ACS Chemical Biology, 2025):
Whole data set: some 8,300 sequences, median “log2 fold change of degron read counts, EGFP-low vs EGFP+ sorted cells (limma voom), compound-induced degradation” near -1.1, cut for the highest 2% near 3.2. The sample as a whole holds a higher share of the highest values than the screen did.

T1: CRBN, Q96SW2
T1 chain: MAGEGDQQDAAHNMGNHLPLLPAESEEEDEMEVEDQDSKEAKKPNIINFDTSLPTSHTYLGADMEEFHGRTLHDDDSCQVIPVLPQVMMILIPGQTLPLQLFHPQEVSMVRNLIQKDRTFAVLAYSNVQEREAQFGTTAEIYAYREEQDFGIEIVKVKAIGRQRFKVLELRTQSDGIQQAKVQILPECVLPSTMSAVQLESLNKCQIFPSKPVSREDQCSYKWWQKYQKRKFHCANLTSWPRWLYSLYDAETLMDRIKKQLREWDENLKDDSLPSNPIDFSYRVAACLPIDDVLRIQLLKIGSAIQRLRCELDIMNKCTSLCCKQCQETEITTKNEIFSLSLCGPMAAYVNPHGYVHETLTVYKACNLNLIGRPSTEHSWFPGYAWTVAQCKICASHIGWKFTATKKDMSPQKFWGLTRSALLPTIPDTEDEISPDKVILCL


Target: T1, CRBN, Q96SW2
Assay: log2 fold change of degron read counts, EGFP-low vs EGFP+ sorted cells (limma voom), compound-induced degradation; higher = more compound-induced degradation of the degron-EGFP fusion; degrons are variants of IKZF1/3 zinc finger 2; compound dose not given here
Settings: Jurkat, 18 h
[1] = compound: compound 19 (5-tert-butyl-thalidomide)
[2] = compound: compound 22 (5-morpholino-thalidomide)
[3] = compound: compound 33 (diphenyl IMiD analogue)
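Further: pooled lentiviral library of zinc finger degron-EGFP fusions in mCherry-positive Jurkat cells, FACS-sorted after compound exposure, with degron abundance counted by next-generation sequencing.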

Sequence	log2 fold change of degron read counts [1]	log2 fold change of degron read counts [2]	log2 fold change of degron read counts [3]	log2 fold change of degron read counts (compound: thalidomide)
FICDICGATFTQKGNLLRHIKL [46F_47I_49D_50I_52G_53A_54T_55F_67L_, Q9UKT9]	-1.39	0.332	0.735	-0.113
FKCEQCGAPFTQKGNLLRHIKL [46F_47K_49E_50Q_52G_53A_54P_55F_67L_, Q9UKT9]	-1.28	-2.18	-2.55	-1.19
FVCNICGACFTQKGNLLRHIKL [46F_47V_49N_50I_52G_53A_54C_55F_67L_, Q9UKT9]	-1.18	0.539	1.63	1.37
FFCNQCGRTFTQKGNLLRHIKL [46F_47F_49N_50Q_52G_53R_54T_55F_67L_, Q9UKT9]	-2.31	-2.17	-2.54	-2.59
FCCSVCGHKFTQKGNLLRHIKL [46F_47C_49S_50V_52G_53H_54K_55F_67L_, Q9UKT9]	-2	-2.26	-2.77	-2.04
FWCEICGHIFTQKGNLLRHIKL [46F_47W_49E_50I_52G_53H_54I_55F_67L_, Q9UKT9]	-0.453	-0.795	-0.246	-0.951
FICEICGRIFTQKGNLLRHIKL [46F_47I_49E_50I_52G_53R_54I_55F_67L_, Q9UKT9]	-1.03	-1.63	0.139	-0.162
FLCEICGRAFTQKGNLLRHIKL [46F_47L_49E_50I_52G_53R_54A_55F_67L_, Q9UKT9]	-1.9	-2.56	-1.36	-1.22
